Results published in ChEMBL document CHEMBL1961873, “Compounds: GSK PKIS; Assays: Nanosyn kinase panel” (2012).

What was measured:
[1] = target: Protein kinase C gamma type (Homo sapiens) (UniProt P05129); conditions: at 1 µM;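 also: each value is an averaged percent inhibition of the enzyme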
[2] = target: T1, Protein kinase C iota type (Homo sapiens) (UniProt P41743); conditions: at 0.1 µM
T1 sequence (whole entry): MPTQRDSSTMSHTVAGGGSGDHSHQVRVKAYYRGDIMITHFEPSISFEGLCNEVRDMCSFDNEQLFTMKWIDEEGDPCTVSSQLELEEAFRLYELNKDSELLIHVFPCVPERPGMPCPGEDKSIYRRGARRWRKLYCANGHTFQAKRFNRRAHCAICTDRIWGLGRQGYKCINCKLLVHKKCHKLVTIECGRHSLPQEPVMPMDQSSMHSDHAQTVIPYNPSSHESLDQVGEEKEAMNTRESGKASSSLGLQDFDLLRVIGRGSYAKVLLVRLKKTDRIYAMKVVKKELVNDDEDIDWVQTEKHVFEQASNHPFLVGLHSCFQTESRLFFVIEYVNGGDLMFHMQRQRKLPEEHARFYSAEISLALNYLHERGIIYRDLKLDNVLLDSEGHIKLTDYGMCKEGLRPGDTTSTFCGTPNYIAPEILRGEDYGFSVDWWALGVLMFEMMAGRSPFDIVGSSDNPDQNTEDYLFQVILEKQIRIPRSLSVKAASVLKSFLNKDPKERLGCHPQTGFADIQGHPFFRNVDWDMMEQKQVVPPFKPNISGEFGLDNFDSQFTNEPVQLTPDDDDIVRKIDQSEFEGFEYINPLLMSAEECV

[3] = target: T1, Protein kinase C iota type (Homo sapiens); conditions: at 1 µM
[4] = target: Protein kinase C theta type (Homo sapiens) (UniProt Q04759); conditions: at 0.1 µM
Sequence of Protein kinase C theta type (Homo sapiens) (Q04759 whole entry, looked up): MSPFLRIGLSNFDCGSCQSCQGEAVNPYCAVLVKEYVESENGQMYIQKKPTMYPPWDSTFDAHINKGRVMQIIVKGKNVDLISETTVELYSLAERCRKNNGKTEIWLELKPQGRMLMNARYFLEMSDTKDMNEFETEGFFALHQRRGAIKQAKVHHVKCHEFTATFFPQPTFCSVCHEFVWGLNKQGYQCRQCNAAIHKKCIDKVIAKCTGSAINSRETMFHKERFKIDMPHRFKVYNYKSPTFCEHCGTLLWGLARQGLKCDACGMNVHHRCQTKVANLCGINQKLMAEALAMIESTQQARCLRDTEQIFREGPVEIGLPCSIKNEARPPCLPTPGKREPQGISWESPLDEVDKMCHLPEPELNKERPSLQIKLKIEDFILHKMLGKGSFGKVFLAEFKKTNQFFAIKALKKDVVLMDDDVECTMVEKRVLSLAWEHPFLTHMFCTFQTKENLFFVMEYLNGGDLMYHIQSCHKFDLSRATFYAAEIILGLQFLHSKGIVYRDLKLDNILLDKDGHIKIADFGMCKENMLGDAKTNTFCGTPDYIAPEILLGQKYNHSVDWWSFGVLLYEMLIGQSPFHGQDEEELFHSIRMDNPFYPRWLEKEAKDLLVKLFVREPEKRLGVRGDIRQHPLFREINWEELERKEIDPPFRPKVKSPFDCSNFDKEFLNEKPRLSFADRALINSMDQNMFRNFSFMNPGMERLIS

[5] = target: Protein kinase C theta type (Homo sapiens) (UniProt Q04759); conditions: at 1 µM
[6] = target: Protein kinase C beta type (Homo sapiens) (UniProt P05771); conditions: at 0.1 µM
Sequence of Protein kinase C beta type (Homo sapiens) (P05771 2-671 limits assumed): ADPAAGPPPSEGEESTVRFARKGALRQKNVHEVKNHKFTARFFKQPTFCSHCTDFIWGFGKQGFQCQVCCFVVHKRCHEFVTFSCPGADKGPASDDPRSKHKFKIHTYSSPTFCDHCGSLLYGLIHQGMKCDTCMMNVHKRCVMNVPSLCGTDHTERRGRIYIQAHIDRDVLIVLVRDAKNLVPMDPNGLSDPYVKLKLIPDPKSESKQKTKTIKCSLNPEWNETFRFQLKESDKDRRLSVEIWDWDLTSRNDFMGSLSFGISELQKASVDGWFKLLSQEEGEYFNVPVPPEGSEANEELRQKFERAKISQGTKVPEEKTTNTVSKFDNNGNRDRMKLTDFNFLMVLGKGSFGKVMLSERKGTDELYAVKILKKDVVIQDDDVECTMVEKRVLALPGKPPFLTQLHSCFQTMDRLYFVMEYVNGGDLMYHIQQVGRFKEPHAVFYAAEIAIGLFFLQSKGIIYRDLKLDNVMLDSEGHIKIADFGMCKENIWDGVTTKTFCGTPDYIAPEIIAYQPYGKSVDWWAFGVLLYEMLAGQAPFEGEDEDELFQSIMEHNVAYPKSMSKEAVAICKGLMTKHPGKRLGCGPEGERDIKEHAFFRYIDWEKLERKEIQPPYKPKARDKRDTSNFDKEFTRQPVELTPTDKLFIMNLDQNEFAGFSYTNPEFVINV

[7] = target: Protein kinase C beta type (Homo sapiens) (UniProt P05771); conditions: at 1 µM
[8] = target: T2, Serine/threonine-protein kinase D1 (Homo sapiens) (UniProt Q15139); conditions: at 0.1 µM
T2 sequence (whole entry): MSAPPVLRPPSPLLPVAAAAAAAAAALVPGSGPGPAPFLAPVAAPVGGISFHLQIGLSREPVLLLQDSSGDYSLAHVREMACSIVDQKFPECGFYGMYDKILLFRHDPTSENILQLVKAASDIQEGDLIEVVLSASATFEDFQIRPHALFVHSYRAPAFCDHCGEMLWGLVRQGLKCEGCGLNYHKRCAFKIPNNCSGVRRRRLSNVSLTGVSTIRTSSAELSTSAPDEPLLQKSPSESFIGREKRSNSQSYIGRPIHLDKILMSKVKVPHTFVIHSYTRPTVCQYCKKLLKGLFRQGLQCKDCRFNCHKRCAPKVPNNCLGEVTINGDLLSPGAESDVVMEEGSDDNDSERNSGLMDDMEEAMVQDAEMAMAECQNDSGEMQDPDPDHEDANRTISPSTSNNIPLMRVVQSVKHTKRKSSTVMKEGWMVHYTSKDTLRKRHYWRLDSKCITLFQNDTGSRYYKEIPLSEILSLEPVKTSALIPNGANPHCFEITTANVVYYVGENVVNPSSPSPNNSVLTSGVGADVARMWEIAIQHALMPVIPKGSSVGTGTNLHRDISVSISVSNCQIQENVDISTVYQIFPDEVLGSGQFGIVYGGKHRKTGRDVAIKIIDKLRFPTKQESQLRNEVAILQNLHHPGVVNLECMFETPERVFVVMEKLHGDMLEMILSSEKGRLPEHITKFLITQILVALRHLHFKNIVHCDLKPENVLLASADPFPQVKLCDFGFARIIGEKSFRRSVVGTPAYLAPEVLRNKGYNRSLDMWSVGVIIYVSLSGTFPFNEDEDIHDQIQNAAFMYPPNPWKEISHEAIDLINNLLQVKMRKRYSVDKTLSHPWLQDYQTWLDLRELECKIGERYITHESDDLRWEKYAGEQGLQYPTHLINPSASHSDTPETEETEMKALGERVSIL

[9] = target: T2, Serine/threonine-protein kinase D1 (Homo sapiens); conditions: at 1 µM
[10] = target: T3, Serine/threonine-protein kinase D2 (Homo sapiens) (UniProt Q9BZL6); conditions: at 0.1 µM
T3 sequence (whole entry): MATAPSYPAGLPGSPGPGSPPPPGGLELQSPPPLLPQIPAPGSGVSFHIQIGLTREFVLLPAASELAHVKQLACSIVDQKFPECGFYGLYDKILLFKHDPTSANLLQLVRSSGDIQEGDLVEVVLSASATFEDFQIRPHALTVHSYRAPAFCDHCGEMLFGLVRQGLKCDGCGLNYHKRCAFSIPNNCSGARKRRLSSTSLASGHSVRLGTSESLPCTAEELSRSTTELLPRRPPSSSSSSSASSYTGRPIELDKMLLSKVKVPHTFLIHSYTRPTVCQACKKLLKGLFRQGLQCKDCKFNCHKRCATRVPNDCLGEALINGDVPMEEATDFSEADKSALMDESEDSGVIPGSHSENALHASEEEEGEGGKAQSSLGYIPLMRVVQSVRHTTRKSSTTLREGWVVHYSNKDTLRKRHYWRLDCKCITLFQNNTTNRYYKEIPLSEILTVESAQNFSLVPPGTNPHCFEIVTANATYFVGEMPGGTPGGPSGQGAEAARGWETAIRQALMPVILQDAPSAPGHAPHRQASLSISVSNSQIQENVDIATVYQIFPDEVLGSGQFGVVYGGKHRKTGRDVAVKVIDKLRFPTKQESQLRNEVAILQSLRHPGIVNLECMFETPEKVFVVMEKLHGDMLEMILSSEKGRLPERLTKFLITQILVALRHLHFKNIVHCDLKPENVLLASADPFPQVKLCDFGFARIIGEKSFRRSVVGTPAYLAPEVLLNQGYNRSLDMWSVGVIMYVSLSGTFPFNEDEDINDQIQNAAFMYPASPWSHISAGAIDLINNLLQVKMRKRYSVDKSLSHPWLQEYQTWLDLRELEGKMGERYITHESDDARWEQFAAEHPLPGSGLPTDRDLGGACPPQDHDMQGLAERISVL

[11] = target: T3, Serine/threonine-protein kinase D2 (Homo sapiens); conditions: at 1 µM
[12] = target: T4, Serine/threonine-protein kinase D3 (Homo sapiens) (UniProt O94806); conditions: at 0.1 µM
T4 sequence (whole entry): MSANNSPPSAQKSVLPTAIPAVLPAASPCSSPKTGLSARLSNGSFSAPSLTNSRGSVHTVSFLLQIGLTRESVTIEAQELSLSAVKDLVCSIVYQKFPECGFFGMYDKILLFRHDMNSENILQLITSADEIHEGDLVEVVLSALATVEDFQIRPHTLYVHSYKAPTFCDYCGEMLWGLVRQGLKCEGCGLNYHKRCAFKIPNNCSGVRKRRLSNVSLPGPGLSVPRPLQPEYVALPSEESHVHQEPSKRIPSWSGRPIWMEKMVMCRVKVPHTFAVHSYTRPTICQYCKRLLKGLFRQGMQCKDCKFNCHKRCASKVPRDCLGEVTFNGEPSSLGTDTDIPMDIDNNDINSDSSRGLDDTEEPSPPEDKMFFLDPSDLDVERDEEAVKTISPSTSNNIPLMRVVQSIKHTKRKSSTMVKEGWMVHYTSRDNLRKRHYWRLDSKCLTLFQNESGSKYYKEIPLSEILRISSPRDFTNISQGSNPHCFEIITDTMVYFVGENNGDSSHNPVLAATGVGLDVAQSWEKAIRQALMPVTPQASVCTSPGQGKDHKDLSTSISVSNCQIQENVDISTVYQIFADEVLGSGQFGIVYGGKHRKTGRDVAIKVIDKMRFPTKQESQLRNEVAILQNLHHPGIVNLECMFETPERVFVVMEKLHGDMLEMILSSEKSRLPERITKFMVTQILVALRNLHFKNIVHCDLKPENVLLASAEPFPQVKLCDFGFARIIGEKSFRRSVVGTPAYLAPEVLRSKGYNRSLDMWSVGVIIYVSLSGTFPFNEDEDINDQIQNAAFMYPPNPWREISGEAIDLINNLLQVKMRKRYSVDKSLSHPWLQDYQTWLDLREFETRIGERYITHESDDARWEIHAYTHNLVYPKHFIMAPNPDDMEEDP

[13] = target: T4, Serine/threonine-protein kinase D3 (Homo sapiens); conditions: at 1 µM
[14] = target: T5, cGMP-dependent protein kinase 1 (Homo sapiens) (UniProt Q13976); conditions: at 0.1 µM
T5 sequence (whole entry): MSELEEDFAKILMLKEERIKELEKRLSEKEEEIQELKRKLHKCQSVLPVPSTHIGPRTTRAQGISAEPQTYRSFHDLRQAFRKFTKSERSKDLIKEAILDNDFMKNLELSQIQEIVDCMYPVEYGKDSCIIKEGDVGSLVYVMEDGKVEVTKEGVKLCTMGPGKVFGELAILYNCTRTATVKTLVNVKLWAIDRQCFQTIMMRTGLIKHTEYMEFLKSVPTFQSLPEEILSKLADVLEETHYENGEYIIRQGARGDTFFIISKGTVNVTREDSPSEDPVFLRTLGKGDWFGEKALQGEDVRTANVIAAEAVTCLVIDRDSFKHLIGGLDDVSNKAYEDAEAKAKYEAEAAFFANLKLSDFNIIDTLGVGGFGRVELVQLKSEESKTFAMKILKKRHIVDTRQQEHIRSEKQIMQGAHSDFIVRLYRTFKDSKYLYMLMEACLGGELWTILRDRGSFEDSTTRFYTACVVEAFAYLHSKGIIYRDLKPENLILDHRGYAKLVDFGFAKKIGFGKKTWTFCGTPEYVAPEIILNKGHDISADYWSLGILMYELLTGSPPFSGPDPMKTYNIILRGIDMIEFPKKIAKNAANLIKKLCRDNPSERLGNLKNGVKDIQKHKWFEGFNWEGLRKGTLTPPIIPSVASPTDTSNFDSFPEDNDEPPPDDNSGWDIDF

[15] = target: T5, cGMP-dependent protein kinase 1 (Homo sapiens); conditions: at 1 µM
[16] = target: T6, cGMP-dependent protein kinase 2 (Homo sapiens) (UniProt Q13237); conditions: at 0.1 µM
T6 sequence (whole entry): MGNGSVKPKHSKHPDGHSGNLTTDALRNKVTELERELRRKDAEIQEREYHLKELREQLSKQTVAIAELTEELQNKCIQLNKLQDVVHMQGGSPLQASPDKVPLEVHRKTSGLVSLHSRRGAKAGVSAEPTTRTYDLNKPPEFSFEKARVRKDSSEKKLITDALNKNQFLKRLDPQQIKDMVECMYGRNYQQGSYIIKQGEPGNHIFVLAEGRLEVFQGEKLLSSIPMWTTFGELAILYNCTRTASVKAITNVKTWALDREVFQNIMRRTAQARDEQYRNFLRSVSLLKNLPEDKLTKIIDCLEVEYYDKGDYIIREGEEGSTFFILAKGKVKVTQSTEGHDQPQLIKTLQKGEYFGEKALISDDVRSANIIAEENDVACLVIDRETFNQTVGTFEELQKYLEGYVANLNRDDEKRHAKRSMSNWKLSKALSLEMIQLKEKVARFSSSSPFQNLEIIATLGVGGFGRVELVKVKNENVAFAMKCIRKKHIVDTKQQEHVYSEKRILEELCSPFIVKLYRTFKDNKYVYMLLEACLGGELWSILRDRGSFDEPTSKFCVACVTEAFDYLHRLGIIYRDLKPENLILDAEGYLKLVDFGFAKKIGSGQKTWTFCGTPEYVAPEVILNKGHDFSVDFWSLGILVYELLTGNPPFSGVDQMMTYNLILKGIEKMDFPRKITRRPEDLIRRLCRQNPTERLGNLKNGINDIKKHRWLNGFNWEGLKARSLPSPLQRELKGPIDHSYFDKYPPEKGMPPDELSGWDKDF

[17] = target: T6, cGMP-dependent protein kinase 2 (Homo sapiens); conditions: at 1 µM
[18] = target: T7, cAMP-dependent protein kinase catalytic subunit PRKX (Homo sapiens) (UniProt P51817); conditions: at 0.1 µM
T7 sequence (whole entry): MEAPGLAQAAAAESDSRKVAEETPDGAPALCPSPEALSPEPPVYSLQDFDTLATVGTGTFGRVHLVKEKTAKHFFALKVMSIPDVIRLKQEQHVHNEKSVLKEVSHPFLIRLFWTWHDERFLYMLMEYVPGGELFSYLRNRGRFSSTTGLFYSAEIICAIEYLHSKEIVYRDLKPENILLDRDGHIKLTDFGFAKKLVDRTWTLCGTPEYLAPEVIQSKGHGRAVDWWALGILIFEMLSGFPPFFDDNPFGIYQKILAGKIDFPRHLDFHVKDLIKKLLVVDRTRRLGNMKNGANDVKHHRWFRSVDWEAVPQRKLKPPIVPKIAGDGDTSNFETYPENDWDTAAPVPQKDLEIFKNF

[19] = target: T7, cAMP-dependent protein kinase catalytic subunit PRKX (Homo sapiens); conditions: at 1 µM
[20] = target: Rho-associated protein kinase 1 (Homo sapiens) (UniProt Q13464); conditions: at 0.1 µM;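 also: values are mean percent inhibition of ROCK1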
Sequence of Rho-associated protein kinase 1 (Homo sapiens) (Q13464 2-1354 limits assumed): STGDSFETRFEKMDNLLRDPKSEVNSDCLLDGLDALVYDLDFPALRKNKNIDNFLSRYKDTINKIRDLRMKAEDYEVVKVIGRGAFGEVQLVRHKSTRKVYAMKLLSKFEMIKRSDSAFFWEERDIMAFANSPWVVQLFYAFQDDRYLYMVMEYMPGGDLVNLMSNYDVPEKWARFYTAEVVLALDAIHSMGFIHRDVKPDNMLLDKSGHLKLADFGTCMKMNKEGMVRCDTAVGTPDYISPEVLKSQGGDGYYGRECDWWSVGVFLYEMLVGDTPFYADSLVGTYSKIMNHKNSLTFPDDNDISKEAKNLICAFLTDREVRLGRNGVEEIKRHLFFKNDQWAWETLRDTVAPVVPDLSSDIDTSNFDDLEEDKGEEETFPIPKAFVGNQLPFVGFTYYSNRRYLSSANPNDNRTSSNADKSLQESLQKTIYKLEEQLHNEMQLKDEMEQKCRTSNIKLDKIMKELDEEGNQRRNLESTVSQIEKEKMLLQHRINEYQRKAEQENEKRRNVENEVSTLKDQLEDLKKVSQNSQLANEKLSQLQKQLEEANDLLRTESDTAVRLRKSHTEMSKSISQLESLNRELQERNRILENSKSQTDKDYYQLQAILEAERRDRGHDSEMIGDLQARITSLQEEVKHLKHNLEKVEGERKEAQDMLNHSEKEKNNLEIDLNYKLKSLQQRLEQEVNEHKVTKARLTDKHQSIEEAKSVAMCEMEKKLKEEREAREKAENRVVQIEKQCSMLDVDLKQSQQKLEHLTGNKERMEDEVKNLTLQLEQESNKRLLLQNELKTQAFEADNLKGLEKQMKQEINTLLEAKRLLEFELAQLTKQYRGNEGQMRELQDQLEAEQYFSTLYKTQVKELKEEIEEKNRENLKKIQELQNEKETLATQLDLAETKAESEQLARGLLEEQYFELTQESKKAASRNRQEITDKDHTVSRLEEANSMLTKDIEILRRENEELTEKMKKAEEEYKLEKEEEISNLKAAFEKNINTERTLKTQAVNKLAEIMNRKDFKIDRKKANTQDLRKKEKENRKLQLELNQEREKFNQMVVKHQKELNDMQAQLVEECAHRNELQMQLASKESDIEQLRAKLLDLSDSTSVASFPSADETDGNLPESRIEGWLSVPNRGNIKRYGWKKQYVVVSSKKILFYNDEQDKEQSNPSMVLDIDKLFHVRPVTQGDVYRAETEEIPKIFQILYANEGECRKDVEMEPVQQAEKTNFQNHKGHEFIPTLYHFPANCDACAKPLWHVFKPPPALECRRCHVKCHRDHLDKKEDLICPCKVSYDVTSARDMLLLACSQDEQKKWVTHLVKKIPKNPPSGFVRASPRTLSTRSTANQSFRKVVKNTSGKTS

SMILES | inhibition [1] | inhibition [2] | inhibition [3] | inhibition [4] | inhibition [5] | inhibition [6] | inhibition [7] | inhibition [8] | inhibition [9] | inhibition [10] | inhibition [11] | inhibition [12] | inhibition [13] | inhibition [14] | inhibition [15] | inhibition [16] | inhibition [17] | inhibition [18] | inhibition [19] | inhibition [20]
Nc1nc(-c2ccc3c(c2)C(=Cc2cc(Br)c(O)c(Br)c2)C(=O)N3)cs1 | 2.01% | 0.79% | 0.34% | -1.06% | 0.33% | -0.52% | 1.78% | -1.69% | -1.78% | -2.06% | -1.39% | -1.58% | -1.34% | 0.42% | 1.43% | -0.63% | 1.49% | -0.49% | 0.42% | -0.08%
CCn1c(-c2nonc2N)nc2c(N3CCCC3)nccc21 | 2.66% | 0.51% | -0.25% | -0.32% | 0.44% | -1.87% | 2.46% | -0.28% | -0.14% | -1.19% | -0.31% | -0.29% | 0.75% | 0.96% | 3.63% | 1.09% | 9.26% | 0.17% | 0.74% | 3.22%
CS(=O)(=O)CCN(CC#N)Cc1ccc(-c2ccc3ncnc(Nc4ccc(OCc5cccc(F)c5)c(Cl)c4)c3c2)o1 | -0.45% | 1.19% | 0.81% | 0.98% | 0.92% | 0.59% | 0.66% | -2.21% | -3.04% | -2.89% | -4.76% | -2.15% | -3.08% | 2.42% | 3.06% | 0.52% | 0.66% | 1.58% | 1.54% | 0.99%
